For 40 compounds, outcome and AC50 results are on record in PubChem BioAssay (EPA / NIEHS).

The source made the active and inactive calls. Rule for the calls: active = hit-call score of the fitted dose curve at least 0.9, where 1 is the maximum; inactive = score below 0.9.

This assay is described as follows: ATG_M_19_CIS: Attagene CIS-FACTORIAL HepG2 Assay for M19 Transcription Factor (Internal Marker) (AID 2282939). Particulars: HepG2 Attagene CIS-FACTORIAL M19 internal marker reporter; actives raise or lower the signal. On the procedure: ATG_CIS is a cell-based, multiplexed-readout assay that uses HepG2, a human liver cell line, with measurements taken at 24 hours after chemical dosing in a 24-well plate.ATG_M_19_CIS is one of 52 assay component(s) measured or calculated from the ATG_CIS assay. It is designed to make measurements of mRNA induction, a form of inducible reporter, as detected with fluorescence intensity signals by Reverse transcription polymerase chain reaction (RT-PCR) and Capillary electrophoresis technology.Data from the assay component ATG_M_19_CIS was analyzed into 1 assay endpoint. This assay endpoint, ATG_M_19_CIS, was analyzed with bidirectional fitting relative to DMSO as the negative control and baseline of activity. Using a type of inducible reporter, measures of mRNA for gain or loss-of-signal activity can be used to understand the background control at the transcription factor-level as they relate to the gene . Furthermore, this assay endpoint can be referred to as a secondary readout, because this assay has produced multiple assay endpoints where this one serves a background control function. To generalize the intended target to other relatable targets, this assay endpoint is annotated to the background measurement intended target family, where the subfamily is internal marker.
Human liver HepG2 cells are transiently transfected with multiple reporter transcription units (MRTUs) in 6-well plates using FuGene 6 reagent (Roche; 3 ml FuGene/1 mg DNA). The MRTU constructs are regulated by a cis-regulating element (promoter). […] A major difference between the CIS and TRANS system is that in CIS activities of endogenous TFs are measured, whereas the TRANS assay evaluates changes in activities of exogenous, chimeric NR-Gal4 proteins. […] At the end of 24 hour incubation, total RNA was isolated using TriZol reagent (Invitrogen). The isolated RNA is then reverse-transcribed using oligo(dT) primer and Mo-MLV reverse transcriptase (Invitrogen) with DNAse I (Ambion) treatment for 30 min. The one-tenth of the produced cDNA was amplified by PCR using Taq DNA polymerase (Invitrogen) and two reporter sequence-specific primers. The PCR products were fluorescently labeled by primer extension with 6-arboxyfluorescein (6-FAM) 5'-labeled reporter sequence-specific primer (2 min at 95 C, 20 s at 68 C and 10 min at 72 C) and these products were digested with 5U of HpaI (New England Biolabs) for 2h at 37 C. The fragments were purified using Qiaquick PCR columns (Qiagen), analyzed on an ABI 3130xL genetic analyzer (Applied Biosystems) with peak positions identified by using a set of X-rhodamine (ROX)-labeled MapMarker1000 molecular weight standards (BioVentures). The raw capillary electrophoresis data was processed using Attagraph software (Attagene).
As for `CCCCCCCCCCN`, the result was inactive.

For `Clc1nc(C(Cl)(Cl)Cl)c(Cl)c(Cl)c1Cl`, the compound was classed as inactive.

On to `CCc1ccc(C=O)cc1`, for which the compound was called inactive.

Regarding `C=CC[N+](C)(C)CC=C`, the call was inactive.

Take `Clc1ccc(Cl)c(Cl)c1Cl`: the result was inactive.

For `CCCCc1ccc(N)cc1`, the outcome was inactive.

As to `O=C(O)c1cn(C2CC2)c2cc(N3CCNCC3)c(F)cc2c1=O`, the result was inactive.

Regarding `CC[Si](OC(C)=O)(OC(C)=O)OC(C)=O`, the compound was called inactive.

With `CC(CN1c2ccccc2Sc2ccccc21)N(C)C` (stereo not given), the compound was called inactive.

For the compound `CC(CC(C)(C)C)CC(C)(C)CC(C)(C)C` (stereo not given), the compound was called inactive.

As for `COc1c(Cl)c(Cl)c(Cl)c(Cl)c1Cl`, the compound was called inactive.

Regarding `CC1(C)[C@H]2CC[C@]1(C)[C@H](O)C2`, the call was inactive.

For the compound `CC(C)(C)C(=O)c1ccccc1`, the result was inactive.

For the compound `Cc1ccc(C=O)s1`, the call was inactive.

For the compound `C=O`, the result was inactive.

Take `NC(=O)NC1NC(=O)NC1=O` (stereo not given): the call was inactive.

Take `CCCc1ccccc1O`: the compound was called inactive.

Consider `CC(C)(CO)[N+](=O)[O-]`, for which the outcome was inactive.

Take `Clc1sc(Cl)c(Cl)c1Cl`: the compound was called inactive.

With `CC[C@]12CCCN3CCc4c(n(c5ccccc45)[C@@](O)(C(=O)OC)C1)[C@@H]32`, the compound was classed as inactive.

Take `CC(=O)c1c(C)cc(C(C)(C)C)cc1C`: the compound was classed as inactive.

In the case of `CCCC1CCC(=O)O1` (stereo not given), the result was inactive.

As for `O=c1[nH]c(=O)n([C@H]2CCCO2)cc1F`, the result was inactive.

Regarding `CN1Cc2c(N)cccc2C(c2ccccc2)C1` (stereo not given), the call was inactive.

Consider `COC(=O)Cc1cccc2ccccc12`, for which the compound was called inactive.

On to `CCCCC(CC)COCCC#N` (stereo not given), for which the call was inactive.

With `CC(=O)[C@H]1CC[C@H]2[C@@H]3CC=C4C[C@@H](O)CC[C@]4(C)[C@H]3CC[C@]12C`, the compound was classed as inactive.

Regarding `CCCCC(CC)COC(=O)/C=C\C(=O)OCC(CC)CCCC` (stereo not given), the call was inactive.

As for `CC(C)(C#N)c1cc(Cn2cncn2)cc(C(C)(C)C#N)c1`, the outcome was inactive.

For the compound `CC(C)Oc1ccccc1O`, the outcome was inactive.

As to `COc1ccc(Cl)cc1C`, the call was inactive.

`CC(=O)C(=O)O`: the result was inactive.

Turning to `C=C(C)[C@@H]1CC[C@@H](C)C[C@@H]1O`, the compound was classed as inactive.

For `CN(C)C(=N)N=C(N)N`, the compound was called inactive.

For `c1cc(C(c2ccc(OCC3CO3)cc2)c2ccc(OCC3CO3)cc2)ccc1OCC1CO1` (stereo not given), the AC50 was 175 µM (active).

Turning to `Sc1nc(S)nc(S)n1`, the compound was called inactive.

As for `C[C@H]1C[C@@H]2[C@H]([C@@H](O)C[C@@]3(C)[C@H]2CC[C@]3(O)C(=O)CO)[C@@]2(C)C=CC(=O)C=C12`, the compound was called inactive.

As to `CC(C)(C)c1cc(CCC(=O)NN)cc(C(C)(C)C)c1O`, the compound was classed as inactive.

Consider `[Ca+2]`, for which the compound was called inactive.

Regarding `COCCOCCOCCOCCOCCO`, the outcome was inactive.
